Screens from PubChem.
The list is not random: actives were taken first. Their share in the collection is about 18%.
VP16 counter: counter-screen for ROR gamma inhibitors: Gal4-VP16 reporter; Drosophila S2 Gal4-VP16 UAS-luciferase, luminescence, 20 h; hit rate 3.5% among 310,000; Potency, µM (series often up to 53.6 µM), without a hit: top-dose activity, negative = inhibition, usual class: inhibitors; AID 2546;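 also: Gal4-VP16 expression switched on by copper sulfate through the metallothionein promoter; potency is read from the fitted curve at half-maximal effect; nearly all actives have a fitted effect of over 50% in size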
LDHA inh: LDHA (human) enzyme inhibition; AID 1347041; purified LDHA, NADH/diaphorase-resazurin fluorescence; active compounds read low; hit rate 0.15% among 480,000; activity change, % (values are at about 110 or 230 µM); in the data active = activity change below about -30%; inconclusive = mostly about -25% to -30%;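 also: plate controls were DMSO wells for no effect and wells without enzyme for full effect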
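Human LDH5 at 2 nM final in Tris HCl pH 7.4 with 0.06 mM NADH and 0.2 mM pyruvate, reacted 5 minutes at room temperature. Remaining NADH coupled via diaphorase/resazurin; resorufin fluorescence read at 0 and 20 minutes, normalized to enzyme-free and DMSO wells.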
IL-1B inflam inh: inflammasome signaling inhibition, IL-1 beta readout; activity change, % at 57.5 µM; hit rate 4.7% among 360,000; AID 743279; THP-1 LPS/ATP IL-1B secretion, AlphaLISA, 16 h; active compounds read low; in the data active = activity change below about -50%; inconclusive = mostly about -30% to -49%
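Secreted IL-1B measured by AlphaLISA bead assay after 16 h compound exposure of THP-1 cells; compounds (final up to 57.5 uM) added 1 h before LPS (250 ng/mL) and ATP (1.25 mM) stimulation; lower signal means less secretion.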
TDP1 cell noCPT: qHTS for Inhibitors of human tyrosyl-DNA phosphodiesterase 1 (TDP1): qHTS in cells in absence of CPT. DT40 Tdp1-/- hTDP1 cells, no CPT, ATP luminescence, 48 h. Potency, µM (top dose mostly 46.2 µM), for inactives: at the top dose activity change, negative = growth inhibition, hits mostly inhibitors. hit rate 15% among 420,000. AID 686978, 2013; also: potency is read from the fitted curve at half-maximal effect; nearly all actives have a fitted effect of over 55% in size
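Compound effects on proliferation are scored in DT40 Tdp1-/-;hTDP1 cells in the absence of CPT. ATP levels (CellTiter-Glo luminescence) are recorded after a ≥48 hr, 37 °C incubation.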
DT40 TDP1 CPT: growth inhibition of DT40 Tdp1-/-;hTDP1 cells with camptothecin (screen for TDP1 inhibitors) | Potency, µM (doses to about 46.2 µM), for inactives: top-dose activity change, negative = growth inhibition, most hits filed as inhibitors | chicken DT40 Tdp1-/-;hTDP1 cells + 20 nM CPT, ATP luminescence, 48 h | hit rate 12% among 420,000; also: potency is read from the fitted curve at half-maximal effect; nearly all actives have a fitted effect of over 55% in size
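Chicken DT40 Tdp1-/- cells complemented with human TDP1, 400 cells/well, exposed to compounds plus 20 nM camptothecin for at least 48 h at 37 C; viability read as ATP content by CellTiter-Glo luminescence.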
RORg inh: inhibitors of mouse ROR gamma transcriptional activity; AID 2551; Potency, µM (doses to about 53.6 µM), without a hit: top-dose activity change, negative = inhibition, actives largely listed as inhibitors; hit rate 5.4% among 310,000; Drosophila S2 Gal4-RORgamma UAS-luciferase reporter, 20 h; also: potency is read from the fitted curve at half-maximal effect; nearly all actives have a fitted effect of over 60% in size
Target sequence (P51450 whole entry, looked up, the tested form may be a part): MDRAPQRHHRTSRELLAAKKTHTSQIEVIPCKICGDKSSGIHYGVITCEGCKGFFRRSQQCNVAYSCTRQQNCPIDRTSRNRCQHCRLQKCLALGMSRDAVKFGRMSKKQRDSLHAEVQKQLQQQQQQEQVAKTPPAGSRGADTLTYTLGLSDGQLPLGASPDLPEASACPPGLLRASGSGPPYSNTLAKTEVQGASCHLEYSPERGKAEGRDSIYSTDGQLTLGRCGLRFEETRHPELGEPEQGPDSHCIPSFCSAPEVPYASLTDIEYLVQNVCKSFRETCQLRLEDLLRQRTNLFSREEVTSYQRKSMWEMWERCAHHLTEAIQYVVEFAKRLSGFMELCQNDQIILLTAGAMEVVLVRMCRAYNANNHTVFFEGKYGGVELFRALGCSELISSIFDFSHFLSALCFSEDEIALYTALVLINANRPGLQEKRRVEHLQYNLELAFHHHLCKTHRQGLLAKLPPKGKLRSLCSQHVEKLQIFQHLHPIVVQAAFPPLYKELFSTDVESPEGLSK
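Schneider cells (Drosophila), stable Gal4 DBD–ROR gamma + UAS-luc; 1 hr cmpd preincubation; Cu2+ induction 700 uM final; 20 hr ambient; luminescence.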
* hit, by the source's call; ? = inconclusive; . = no result given; [ ] = dose if it differs, or a comment. Unless noted, calls follow the shape of the dose curve; as a rule, active = well fitted curve in the direction sought with a large enough effect; inconclusive = small, poorly fitted or top-dose-only effect, or another doubt; inactive = no such curve, though single readings can be large; an effect the other way counts as inactive or inconclusive. Unless noted, % is scaled to controls: 0 for no effect and ±100 for the full control effect.

SMILES	VP16 counter	LDHA inh	IL-1B inflam inh	TDP1 cell noCPT	DT40 TDP1 CPT	RORg inh
COC(=O)c1[nH]c2c(c1C)C(=O)CC(c1cccs1)C2 (stereo unspecified)	10%	-7	20	0.82µM*	0.73µM*	8%
CC12CC(C)(C)C(C#N)(C(N)=C1C#N)C(=C(C#N)C#N)N2 (stereo unspecified)	.	10	.	.	.	.
COc1ccccc1-c1ccnc(-n2ncc(C(=O)N[C@H]3CCCCNC3=O)c2C2CC2)n1	.	.	.	21µM*	?	.
CSc1nc(N)nc2c1ncn2CC(=O)N1CCN(Cc2c(C)cc(C)cc2C)CC1	.	-4	37	0.82µM*	1.8µM*	.
Cc1ccc(S(=O)(=O)N2CCN(Cc3ccco3)CC2)cc1C	0%	0	7	13%	-1%	3%
O=C(CSc1nc2ccccc2o1)c1c[nH]c2ccccc12	.	1	.	.	.	.
COc1ccc(Cl)cc1N1CC(c2nc3ccccc3n2C)CC1=O (stereo unspecified)	.	-3	.	.	.	.
CCn1nccc1-c1cc(C(=O)O)c2cccc(C)c2n1	.	-1	.	.	.	.
CCCCOc1ccc(C(=O)Nc2ccc3c(c2)CCCN3C(=O)c2cccs2)cc1	.	-3	.	5.2µM*	5.8µM*	.
O=C(/C=C/c1ccccc1)c1cc(Br)ccc(=O)c1O	?	2	-59*	4.6µM*	3.7µM*	?
CC(C)CCn1cnc2c1c(=O)n(Cc1ccc(C#N)cc1)c(=O)n2Cc1ccccc1	.	-1	.	.	.	.
COc1ccc(-c2noc(CCC(=O)NCCCN3CCN(c4ccc(F)cc4)CC3)n2)cc1	-2%[10 µM]	-1	0	18µM*	18µM*	?
O=C1N[C@H]2CC=C[C@H]2Nc2ccccc21	.	4	-15	16µM*	13µM*	.
Cc1cc(C)cc(OCc2cc(=O)n3nc(C)sc3n2)c1	.	-22	.	.	.	.
Cc1ccc(-c2nnc(Nc3cccc(Br)c3)c3ccccc23)cc1S(=O)(=O)N1CCCCC1	.	0	.	-24%	-25%	.
O=C(Cc1coc2ccc3ccccc3c12)NCc1ccccc1	12%	-3	13	?	?	0%
CN(CC(=O)Nc1cccc(F)c1)C(=O)c1ccc(OCc2cn3ccccc3n2)cc1	.	-4	-2	15µM*	?	.
O=C(CCS(=O)(=O)Cc1ccccc1)Nc1cc(F)cc(F)c1	.	5	.	.	.	.
C=CCNC(=O)/C(C#N)=C/c1ccc(SC)cc1	11%	-6	-57*	?	-6%	-2%
O=C(NCC(c1ccccc1)c1ccccc1)c1nn(-c2ccccc2Cl)nc1CO	.	-3	.	23µM*	?	.
CCC(=O)NC(=S)NNC(=O)c1ccc(OC)cc1	-3%	2	56	22µM*	29µM*	-19%
COC(=O)C[N+]1(CC=C(C)C)CCCCC1	.	3	.	.	.	.
CCCCC(=O)N(C)c1c(CC)nc2c(OCc3ccccc3C)cccn12	.	9	-22	29µM*	29µM*	.
Cn1c(=O)c2c(ncn2CCOCCOc2ccccc2)n(C)c1=O	.	-3	.	.	.	.
NCc1ccc(Br)cc1C(F)(F)F	.	9	.	.	.	.
SMILES	VP16 counter	LDHA inh	IL-1B inflam inh	TDP1 cell noCPT	DT40 TDP1 CPT	RORg inh
CCOC(=O)c1c(NC(=S)Nc2ccc(Cl)cc2)sc2c1CCN(C)C2	-12%	-6	-15	?	16µM*	2%
Cc1nn(CC(=O)NCCCN2CCC(N3CCCCC3)CC2)c(=O)c2cc(-c3ccccc3)nn12	-7%	0	-20	4.1µM*	7.3µM*	22%
O=c1[nH]c(C2CCN(S(=O)(=O)c3ccc(S(=O)(=O)NC4CC4)cc3)CC2)nc2c1nnn2Cc1cccc(F)c1	-2%	-1	?	?	16µM*	41%
C=CCC[C@@H](Cc1ccc(F)cc1)C(=O)OC[C@@H](NC(=O)[C@@H](CC=C)CC(=O)N[C@@H](CO)Cc1ccccc1)C(C)(C)C	.	6	?	?	23µM*	.
CCOc1ccc2c(c1)c(=O)c(S(=O)(=O)c1ccc(Cl)cc1)cn2Cc1ccccc1C	.	3	.	?	?	.
CCOCCOC(=O)c1nc2ccccc2nc1NCCc1ccc(OC)c(OC)c1	.	2	.	.	.	.
S=C(NCc1ccco1)N1CCN(c2ccc(Cl)cc2)CC1	10%[10 µM]	-7	-7	23µM*	-4%	?
CC(C)CSc1n[nH]c(=S)s1	-10%	-2	21	-26%	-19%	10µM*
Nc1nc(-c2cc3c4c(c2)CC(=O)N4CCC3)cs1	.	-3	.	.	.	.
CCCc1nn2c(=O)cc(COC(=O)c3ccccc3NC(=O)COc3ccccc3)nc2s1	.	2	.	-20%	?	.
COc1ccc(-c2csc(NC(=O)c3cc(=O)c4ccccc4o3)n2)cc1OC	-6%	-3	-19	5.8µM*	?	2%
CC(O)c1c(-c2ccccc2)nn(C)c1Cl (stereo unspecified)	-6%	-10	0	?	-2%	5%
Cn1c(SCC(=O)N/N=C/c2ccc([N+](=O)[O-])s2)nnc1-c1ccc(Cl)cc1	18µM*	7	?	21µM*	13µM*	?
Cc1oc(-c2ccccc2)nc1CNC(=O)c1ccccc1	.	2	.	.	.	.
CCN1CCN(CCCNC(=O)Cn2nc(C)n3c(cc4cc(C)ccc43)c2=O)CC1	.	3	.	-23%	-12%	.
CCOC(=O)C1=C(C)N[C@@]2(O)c3ccccc3C(=O)[C@@]12O	-9%	-1	-11	-1%	-7%	-14%
O=C(Cn1cnc2c(oc3nc4c(cc32)CCCC4)c1=O)Nc1cccc(Cl)c1	-12%	-5	8	12µM*	23µM*	-23%
Cn1c(-c2ccc(C=O)s2)nc2ccccc21	-20%	-6	3	-30%	-24%	?
CCN1CCN(Cc2ccc(NC(=O)c3cc(NC(=O)c4nccnc4N)cc(OC)c3)cc2C(F)(F)F)CC1	3%	-5	?	?	?	-41%
CCOC(=O)c1cnc2cc(-c3ccc(OCC)cc3)nn2c1-c1ccccc1	.	1	.	8.2µM*	15µM*	.
